Reference: PubChem BioAssay (Tox21)
Several values for one entry are separate records, joined by “and”; a condition that tells them apart may be missing. Equal entries are not always repeated. Results filed as inconclusive are left out. Some structures have more than one record in an assay (separate samples or runs), and their calls can disagree. Activity calls are given as the source filed them. Unless noted, the call rests on the fitted dose curve; in most records, active means well fitted curve in the direction sought with a large enough effect in the repeat runs; inconclusive means weak or mixed curves; inactive means no such curve, though single readings can be large; an effect the other way counts as inactive or inconclusive.

Tests used:
[1] = qHTS assay to identify small molecule antagonists of the estrogen receptor alpha (ER-alpha) signaling pathway using the BG1 cell line in the presence of 0.1 nM 17-beta-estradiol - cell viability counter screen (AID 1259241); further: nearly all actives have a fitted effect of over 40% in size; further: potency means the concentration at half of the fitted maximal effect
Outline: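 Cells were plated and left 24 hr, compounds in DMSO were pinned in, 17beta-estradiol was added to 0.1 nM final, and after 22 hr CellTiter-Fluor reagent was added for 30 min before fluorescence was read.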

[2] = qHTS assay to identify small molecule antagonists of the androgen receptor (AR) signaling pathway using the MDA cell line in the presence of 0.5 nM R1881 - cell viability counter screen (AID 1259242); further: nearly all actives have a fitted effect of over 45% in size; further: potency means the concentration at half of the fitted maximal effect
Outline: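 Live-cell protease fluorescence, CellTiter-Fluor, 30 min at 37C. Cells: MDA-kb2, 3,000/well, preincubated 5 hr. Compounds plus 0.5 nM R1881 final, 16 hr, 37C, 0% CO2.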

[3] = target: Estrogen receptor (Homo sapiens) (UniProt P03372); assay: qHTS assay to identify small molecule antagonists of the estrogen receptor alpha (ER-alpha) signaling pathway using the BG1 cell line in the presence of 0.1 nM 17-beta-estradiol (AID 1259244); further: nearly all actives have a fitted effect of over 50% in size; further: potency means the concentration at half of the fitted maximal effect
Chain of Estrogen receptor (Homo sapiens) (P03372 whole entry, looked up): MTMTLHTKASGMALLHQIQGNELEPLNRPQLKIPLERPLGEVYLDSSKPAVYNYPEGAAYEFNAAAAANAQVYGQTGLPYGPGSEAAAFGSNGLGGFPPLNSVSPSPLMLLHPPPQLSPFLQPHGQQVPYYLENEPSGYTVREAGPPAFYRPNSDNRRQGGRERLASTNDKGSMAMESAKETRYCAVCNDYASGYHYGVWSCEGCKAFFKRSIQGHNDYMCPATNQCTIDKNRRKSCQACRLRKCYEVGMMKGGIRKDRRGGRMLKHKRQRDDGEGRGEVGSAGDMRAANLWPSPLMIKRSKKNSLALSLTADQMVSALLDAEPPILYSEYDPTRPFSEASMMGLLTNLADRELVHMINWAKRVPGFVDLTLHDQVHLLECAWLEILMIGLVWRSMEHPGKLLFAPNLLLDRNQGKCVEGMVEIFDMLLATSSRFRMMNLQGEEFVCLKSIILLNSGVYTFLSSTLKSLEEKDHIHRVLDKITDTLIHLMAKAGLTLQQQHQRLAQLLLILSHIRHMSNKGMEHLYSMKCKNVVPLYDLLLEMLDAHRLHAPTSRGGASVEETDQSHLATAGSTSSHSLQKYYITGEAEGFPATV
Outline: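 Luminescence after ONE-Glo (30 min, room temperature) measured ERE-luciferase activity in VM7Luc4E2 cells treated 22 h with compound and 0.1 nM final 17beta-estradiol as stimulator.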

[4] = qHTS assay to identify small molecule HDAC inhibitors (AID 1259364);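 further: wild-type HCT-116 cells with endogenous class I/II HDAC activity; top concentration of the series differs between compounds; nearly all actives have a fitted effect of over 45% in size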
Outline: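 HCT-116 (wild type), 1,500 cells/well, overnight; compound 2 hr 37C 5% CO2; HDAC-Glo I/II reagent 30 min RT; luminescence readout.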

[5] = qHTS assay to identify small molecule HDAC inhibitors - cell viability counter screen (AID 1259365); further: nearly all actives have a fitted effect of over 50% in size; further: potency means the concentration at half of the fitted maximal effect
Outline: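 Counter screen in wild-type HCT-116 cells: compounds dissolved in DMSO are pin-transferred onto overnight-plated cells and left 2hr at 37C. ATP-based CellTiter-Glo luminescence then measures viable cells.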

[6] = qHTS assay to identify small molecule antagonists of the sonic hedgehog signaling (Shh) pathway - cell viability counter screen (AID 1259367); further: nearly all actives have a fitted effect of over 55% in size; further: potency means the concentration at half of the fitted maximal effect
Outline: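 CellTiter-Fluor signal in conditioned medium-stimulated 3T3 Gli1-Luc cells, 23 hr compound exposure, 37C.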

[7] = qHTS assay to identify small molecule agonists of the sonic hedgehog signaling (Shh) pathway (AID 1259368; calls by dose curve;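 further: NIH/3T3-derived 3T3Gli1-Luc cells carrying a stable Gli1-driven firefly luciferase reporter; series mostly up to about 92 µM; nearly all actives have a fitted effect of over 15% in size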)
Outline: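 Read-out: firefly luciferase luminescence from a Gli1 response element reporter stably integrated in NIH/3T3-derived 3T3Gli1-Luc cells, measured 30 min at room temperature after reagent addition. Compound exposure lasted 24 hr at 37 C, 5% CO2.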

[8] = qHTS assay to identify small molecule phospholipidosis (PLD) inducers (AID 1259344; active means well fitted curve in the direction sought with a large enough effect; an effect the other way counts as inactive or inconclusive; further: potency means the concentration at half of the fitted maximal effect)
Outline: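 Accumulated phospholipid, stained red by LipidTOX during 24 h compound treatment of HepG2 cells at 37 C, is quantified from images as pit number and intensity, normalised per cell using Hoechst-stained nuclei.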

[9] = qHTS assay to identify small molecule agonists of the sonic hedgehog signaling (Shh) pathway - cell viability counter screen (AID 1259366); further: nearly all actives have a fitted effect of over 50% in size; further: potency means the concentration at half of the fitted maximal effect
Outline: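 Cells are plated at 2,000 per well and left 4hr at 37C, 5% CO2 before compound addition. After 23hr of treatment, CellTiter-Fluor reagent is added for 1hr at 37C and fluorescence is measured.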

[10] = target: Androgen receptor (Homo sapiens) (UniProt P10275); assay: qHTS assay to identify small molecule antagonists of the androgen receptor (AR) signaling pathway using the MDA cell line in the presence of 0.5 nM R1881 (AID 1259243); further: nearly all actives have a fitted effect of over 50% in size
Chain of Androgen receptor (Homo sapiens) (P10275 whole entry, looked up): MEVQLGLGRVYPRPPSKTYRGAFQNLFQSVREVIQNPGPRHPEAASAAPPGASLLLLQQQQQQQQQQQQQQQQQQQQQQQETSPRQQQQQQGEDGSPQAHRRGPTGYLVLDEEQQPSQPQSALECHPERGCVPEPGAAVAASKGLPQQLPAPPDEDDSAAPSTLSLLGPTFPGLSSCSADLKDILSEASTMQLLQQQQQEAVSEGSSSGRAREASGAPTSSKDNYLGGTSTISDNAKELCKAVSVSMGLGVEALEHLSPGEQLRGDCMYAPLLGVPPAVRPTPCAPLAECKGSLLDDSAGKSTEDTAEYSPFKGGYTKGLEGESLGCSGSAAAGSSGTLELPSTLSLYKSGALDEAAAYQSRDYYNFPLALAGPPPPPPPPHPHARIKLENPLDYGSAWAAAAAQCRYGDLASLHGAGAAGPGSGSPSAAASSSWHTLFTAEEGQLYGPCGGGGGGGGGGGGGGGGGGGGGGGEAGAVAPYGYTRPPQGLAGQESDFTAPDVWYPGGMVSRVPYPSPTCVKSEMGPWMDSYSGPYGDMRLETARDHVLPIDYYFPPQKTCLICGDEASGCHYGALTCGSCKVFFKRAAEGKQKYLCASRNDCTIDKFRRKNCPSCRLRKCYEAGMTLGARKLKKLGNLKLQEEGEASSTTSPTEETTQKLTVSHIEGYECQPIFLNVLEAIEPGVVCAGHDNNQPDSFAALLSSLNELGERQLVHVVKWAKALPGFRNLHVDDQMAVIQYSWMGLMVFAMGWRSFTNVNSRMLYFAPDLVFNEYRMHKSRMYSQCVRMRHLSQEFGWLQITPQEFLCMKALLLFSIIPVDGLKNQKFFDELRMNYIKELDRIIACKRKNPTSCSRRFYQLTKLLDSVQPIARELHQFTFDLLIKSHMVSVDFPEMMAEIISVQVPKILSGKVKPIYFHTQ
Outline: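 MDA-kb2, MMTV-luc (AR/GR elements); 3,000 cells/well; cpd + 0.5 nM R1881 final; 16 hr 37C, 0% CO2; ONE-Glo 30 min RT; luminescence.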
On the % scale 0 is the no-effect control and ±100 the full control effect.

Cc1ncc([N+](=O)[O-])n1C
inactive: Potency [1] | Potency [2] | Potency [3] | Potency [4] | Potency [5] | Potency [6] | outcome [7]

CC(C)NCC(O)c1ccc(O)c(O)c1 (stereo not drawn)
inactive: Potency [1] | Potency [2] | Potency [8] | Potency [4] | Potency [5] | Potency [9] | Potency [6] | outcome [7]

Cc1cn([C@H]2C=C[C@@H](CO)O2)c(=O)[nH]c1=O
inactive: Potency [1] | Potency [2] | Potency [8] | Potency [4] | Potency [5] | Potency [9] | Potency [6] | outcome [7]

Nc1ccc(S(N)(=O)=O)cc1
inactive: Potency [1] | Potency [2] | Potency [8] | Potency [4] | Potency [5] | Potency [6] | outcome [7]

COc1ccc2cc(S(=O)(=O)N[C@H](CC(=O)N[C@H](Cc3ccc(CN4[C@H](C)CCC[C@@H]4C)cc3)C(=O)N(C)C(C)C)c3ccc4c(c3)OCO4)ccc2c1
inactive: Potency [5] | outcome [7]
active: Potency [1] 29 µM | Potency [2] 46 µM | Potency [3] 51.6 µM | Potency [9] 25.8 µM | Potency [6] 29 µM

O=C1O[C@H]([C@@H](O)CO)C(O)=C1O
inactive: Potency [1] | Potency [2] | Potency [8] | Potency [4] | Potency [5] | Potency [9] | Potency [6] | outcome [7]

COc1ccc(CN(CCN(C)C)c2ccccn2)cc1
inactive: Potency [1] | Potency [2] | Potency [8] | Potency [5] | Potency [9] | Potency [6] | outcome [7]

Cc1cccc(C)c1
inactive: Potency [1] | Potency [2] | Potency [3] | Potency [5] | Potency [6] | outcome [7]

CN(C)CCOC(C)(c1ccccc1)c1ccccn1 (stereo not drawn)
inactive: Potency [1] | Potency [2] | Potency [8] | Potency [4] | Potency [5] | Potency [9] | Potency [6] | outcome [7]

O=C(O)CC(O)C(=O)O (stereo not drawn)
inactive: Potency [1] | Potency [2] | Potency [8] | Potency [4] | Potency [5] | Potency [6] | outcome [7]

CCCCNC(=O)NS(=O)(=O)c1ccc(C)cc1
inactive: Potency [1] | Potency [2] | Potency [8] | Potency [4] | Potency [5] | Potency [6] | outcome [7]

CC12CCC(CC1)C(C)(C)O2
inactive: Potency [1] | Potency [2] | Potency [3] | Potency [8] | Potency [5] | Potency [6] | outcome [7]

O=C1c2c(O)cccc2Cc2cccc(O)c21
inactive: Potency [1] | Potency [2] | Potency [8] | Potency [4] | Potency [5] | Potency [9] | Potency [6] | outcome [7]

NC1CCCCC1
inactive: Potency [1] | Potency [2] | Potency [3] | Potency [5] | Potency [6] | outcome [7]

Nc1c2c(nc3ccccc13)CCCC2
inactive: Potency [1] | Potency [2] | Potency [3] | Potency [4] | Potency [5] | Potency [9] | Potency [6] | outcome [7]

CC(O)(P(=O)(O)O)P(=O)(O)O
inactive: Potency [1] | Potency [2] | Potency [8] | Potency [5] | Potency [9] | Potency [6] | outcome [7]

O=CC(=O)c1ccccc1
inactive: Potency [1] | Potency [2] | Potency [3] | Potency [6] | outcome [7]

CC1(C)O[C@@H]2C[C@H]3[C@@H]4CCC5=CC(=O)C=C[C@]5(C)[C@@]4(F)[C@@H](O)C[C@]3(C)[C@]2(C(=O)CO)O1
inactive: Potency [1] | Potency [2] | Potency [8] | Potency [5] | Potency [9] | Potency [6] | outcome [7]

CCCc1cc(=O)[nH]c(=S)[nH]1
inactive: Potency [1] | Potency [2] | Potency [3] | Potency [8] | Potency [5] | Potency [9] | Potency [6] | outcome [7]

C=C(C)C(=O)OCC(C)O (stereo not drawn)
inactive: Potency [1] | Potency [2] | Potency [3] | Potency [4] | Potency [5] | Potency [9] | Potency [6] | outcome [7]

O=C1NC(=O)C(c2ccccc2)(c2ccccc2)N1
inactive: Potency [1] | Potency [2] | Potency [8] | Potency [5] | Potency [6] | outcome [7]

COc1ccc(OC(F)(F)F)cc1CN[C@H]1CCCN[C@H]1c1ccccc1
active: Potency [2] 48.6 µM | Potency [6] 61.1 µM
inactive: Potency [4] | Potency [5] | outcome [7]

Cc1ccc(S(=O)(=O)O)cc1
inactive: Potency [1] | Potency [2] | Potency [4] | Potency [5] | Potency [9] | Potency [6] | outcome [7]

O=c1[nH]cc(F)c(=O)[nH]1
inactive: Potency [2] | Potency [8] | Potency [4] | Potency [5] | Potency [9] | Potency [6] | outcome [7]
12.7 µM (active) and inactive: Potency [3]

Nc1ccc([N+](=O)[O-])cc1O
inactive: Potency [3] | Potency [8] | Potency [5] | outcome [7]
active: Potency [1] 61.1 µM | Potency [9] 30.6 µM | Potency [6] 24.3 µM

OC[C@H]1O[C@H](O[C@]2(CCl)O[C@H](CCl)[C@@H](O)[C@@H]2O)[C@H](O)[C@@H](O)[C@H]1Cl
inactive: Potency [1] | Potency [2] | Potency [4] | Potency [5] | Potency [9] | Potency [6] | outcome [7]

CCCCC(CC)C(=O)O (stereo not drawn)
inactive: Potency [1] | Potency [2] | Potency [4] | Potency [5] | Potency [9] | Potency [6] | outcome [7]

CCCCCCCCCCCC[N+](C)(C)Cc1ccccc1
active: Potency [2] 47.6 µM and 37.4 µM and 13.3 µM | Potency [6] 66.4 µM
inactive: Potency [1] | Potency [8] | Potency [5] | outcome [7]

F[B-](F)(F)F
inactive: Potency [1] | Potency [2] | Potency [4] | Potency [5] | Potency [6] | outcome [7]

CCN(Cc1c(F)cccc1Cl)c1c([N+](=O)[O-])cc(C(F)(F)F)cc1[N+](=O)[O-]
inactive: Potency [1] | Potency [2] | Potency [5] | Potency [9] | Potency [6] | outcome [7]

CN1CCC[C@H]1c1cccnc1
inactive: Potency [1] | Potency [2] | Potency [5] | Potency [6] | outcome [7]

C/C=C/C=C/C(=O)O
inactive: Potency [1] | Potency [2] | Potency [8] | Potency [5] | Potency [9] | Potency [6] | outcome [7]

Cn1c(=O)c2c(ncn2C)n(C)c1=O
55.1 µM (active) and inactive: Potency [6]
inactive: Potency [2] | Potency [8] | Potency [5] | outcome [7]

Nc1ccc(O)c([N+](=O)[O-])c1
active: Potency [6] 30.6 µM
inactive: Potency [8] | Potency [5] | outcome [7]

CCCC[P+](CCCC)(CCCC)CCCC
inactive: Potency [1] | Potency [2] | Potency [4] | Potency [5] | Potency [6] | outcome [7]

COc1cccc(O)c1O
active: Potency [9] 63.5 µM | Potency [6] 56.6 µM
inactive: Potency [2] | Potency [10] | Potency [3] | Potency [5] | outcome [7]

CC(=O)C(=O)O
inactive: Potency [1] | Potency [2] | Potency [4] | Potency [5] | Potency [9] | Potency [6] | outcome [7]

NC(=O)n1c(O)c(C(=O)c2cccs2)c2cc(Cl)ccc21
inactive: Potency [8] | Potency [4] | Potency [5] | outcome [7]
active: Potency [1] 16.8 µM | Potency [3] 13.3 µM

CC1(C)S[C@@H]2[C@H](NC(=O)[C@H](N)c3ccccc3)C(=O)N2[C@H]1C(=O)O
inactive: Potency [1] | Potency [2] | Potency [5] | Potency [6] | outcome [7]

C[C@](N)(Cc1ccc(O)c(O)c1)C(=O)O
inactive: Potency [1] | Potency [2] | Potency [8] | Potency [5] | Potency [6] | outcome [7]

NS(=O)(=O)O
inactive: Potency [1] | Potency [2] | Potency [5] | Potency [6] | outcome [7]

C=C1CC[C@H](O)C/C1=C\C=C1/CCC[C@]2(C)[C@@H]([C@H](C)CCCC(C)C)CC[C@@H]12
inactive: Potency [1] | Potency [2] | Potency [8] | Potency [5] | outcome [7]

CN[C@H]1CC[C@@H](c2ccc(Cl)c(Cl)c2)c2ccccc21
inactive: Potency [1] | Potency [6] | outcome [7]
active: Potency [8] 2.82 µM

CC/C(=C(\c1ccccc1)c1ccc(OCCN(C)C)cc1)c1ccccc1
inactive: Potency [4] | Potency [5] | outcome [7]
active: Potency [2] 61.1 µM [middle of 4 runs] | Potency [8] 11.2 µM

CC(C)c1c(C(=O)Nc2ccccc2)c(-c2ccccc2)c(-c2ccc(F)cc2)n1CC[C@@H](O)C[C@@H](O)CC(=O)O
inactive: Potency [1] | Potency [2] | Potency [8] | Potency [5] | Potency [6] | outcome [7]

Nc1c(N=Nc2ccc(-c3ccc(N=Nc4cc(S(=O)(=O)O)c5ccccc5c4N)cc3)cc2)cc(S(=O)(=O)O)c2ccccc12
inactive: Potency [8] | Potency [5] | outcome [7]
active: Potency [1] 12.2 µM | Potency [2] 27.3 µM | Potency [6] 15.3 µM

O=C(Nc1ncc([N+](=O)[O-])s1)c1cccs1
inactive: Potency [3] | Potency [8]

C1CCC(C(CC2CCCCN2)C2CCCCC2)CC1 (stereo not drawn)
active: Potency [2] 26.6 µM
inactive: Potency [1] | Potency [8] | Potency [5] | outcome [7]

Nc1ccc2c(c1)CN1C(=O)c3ccccc3C1=N2
inactive: activity, negative = inhibition [10] 57.2% [at 19 µM]
active: Potency [3] 3.26 µM | Potency [5] 11.6 µM
